# Measurements reported in the supplement of paper PMC4022240.
# ± gives the standard deviation.
# T1: HaloTag-ATRX ADD domain (163-292)
# T1 chain: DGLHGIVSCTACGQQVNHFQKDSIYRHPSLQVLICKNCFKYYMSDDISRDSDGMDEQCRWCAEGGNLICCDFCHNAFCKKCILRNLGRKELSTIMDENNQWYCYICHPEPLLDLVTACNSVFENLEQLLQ
# How the values were obtained:
# Assay in all cases: peptide microarray binding signal (635 nm), min-max normalized on array (fraction of array maximum); higher = stronger binding
# Details in all cases: peptide region: H3 11-23
# [1] = target: T1, HaloTag-ATRX ADD domain (163-292)
# Summary of the method: (§1)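 For each library, binding signal was taken as the triplicate-spot mean intensity and then min-max scaled. Spots of histone 13-mer peptide–cellulose conjugates on nitrocellulose, printed in triplicate with a Cy3 tracer, were probed for 1 h at 4°C with either biotin-labelled HaloTag reader fusions (10 nM to 1 μM) and streptavidin-Alexa Fluor 647 or rabbit histone antibodies (1:10,000 to 1:2,000) and anti-rabbit Alexa 647. Readout at 635 nm came from an Axon GenePix 4000B.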
# [2] = target: HaloTag-ING2 PHD (mouse Ing2 200-280)
# Summary of the method: as §1
# [3] = target: anti-H3K4me3 antibody ab8580
# Summary of the method: as §1
# [4] = target: anti-H3K9me3 antibody ab8898
# Summary of the method: as §1
# [5] = peptide modifications: H3K14me2 H3K18me2, binder concentration: 1:2,000 dilution
# [6] = peptide modifications: H3K14me2 H3K18me2, binder concentration: 1:10,000 dilution
# [7] = peptide modifications: H3K18me3, binder concentration: 1:2,000 dilution
# [8] = peptide modifications: H3K18me3, binder concentration: 1:10,000 dilution
# [9] = peptide modifications: H3K14me3, binder concentration: 1:2,000 dilution
# [10] = peptide modifications: H3K14me3, binder concentration: 1:10,000 dilution
# [11] = peptide modifications: H3K14me3 H3K18ac, binder concentration: 1:2,000 dilution
# [12] = peptide modifications: H3K14me3 H3K18ac, binder concentration: 1:10,000 dilution
# [13] = peptide modifications: H3K14me3 H3R17me2a, binder concentration: 1:2,000 dilution
# [14] = peptide modifications: H3K14me3 H3R17me2a, binder concentration: 1:10,000 dilution
# [15] = peptide modifications: H3K14me2 H3R17me1, binder concentration: 1:2,000 dilution
# [16] = peptide modifications: H3K14me2 H3R17me1, binder concentration: 1:10,000 dilution
# [17] = peptide modifications: H3K14me3 H3R17me1, binder concentration: 1:2,000 dilution
# [18] = peptide modifications: H3K14me3 H3R17me1, binder concentration: 1:10,000 dilution
# [19] = peptide modifications: H3K14me2 H3R17me2a, binder concentration: 1:2,000 dilution
# [20] = peptide modifications: H3K14me2 H3R17me2a, binder concentration: 1:10,000 dilution
# [21] = peptide modifications: H3R17cit H3K18ac, binder concentration: 1:2,000 dilution
# [22] = peptide modifications: H3R17cit H3K18ac, binder concentration: 1:10,000 dilution
# [23] = peptide modifications: H3K14me2 H3K18me3, binder concentration: 1:2,000 dilution
# [24] = peptide modifications: H3K14me2 H3K18me3, binder concentration: 1:10,000 dilution
binder,measurement,setting,value
TGGKAPRKQLATK [H3 11-23 T G G Kme2 A P R Kme2 Q L A T K],peptide microarray binding signal,"[1]; peptide modifications: H3K14me2 H3K18me2, binder concentration: 50 nM",0.00868 ± 0.00041
same,peptide microarray binding signal,"[1]; peptide modifications: H3K14me2 H3K18me2, binder concentration: 500 nM",0.0137 ± 0.0018
same,peptide microarray binding signal,"[2]; peptide modifications: H3K14me2 H3K18me2, binder concentration: 10 nM",0.00555 ± 0.00016
same,peptide microarray binding signal,"[2]; peptide modifications: H3K14me2 H3K18me2, binder concentration: 100 nM",0.0111 ± 0.00051
same,peptide microarray binding signal,[3]; [5],0.0136 ± 0.0033
same,peptide microarray binding signal,[3]; [6],0.0097 ± 0.0018
same,peptide microarray binding signal,[4]; [5],0.00616 ± 0.00078
same,peptide microarray binding signal,[4]; [6],0.00536 ± 0.00032
TGGKAPRKQLATK [H3 11-23 T G G K A P R Kme3 Q L A T K],peptide microarray binding signal,"[1]; peptide modifications: H3K18me3, binder concentration: 50 nM",0.0107 ± 0.00077
same,peptide microarray binding signal,"[1]; peptide modifications: H3K18me3, binder concentration: 500 nM",0.0257 ± 0.0005
same,peptide microarray binding signal,"[2]; peptide modifications: H3K18me3, binder concentration: 10 nM",0.00937 ± 0.00052
same,peptide microarray binding signal,"[2]; peptide modifications: H3K18me3, binder concentration: 100 nM",0.0178 ± 0.0018
same,peptide microarray binding signal,[3]; [7],0.257 ± 0.035
same,peptide microarray binding signal,[3]; [8],0.263 ± 0.14
same,peptide microarray binding signal,[4]; [7],0.0698 ± 0.0096
same,peptide microarray binding signal,[4]; [8],0.0292 ± 0.0022
TGGKAPRKQLATK [H3 11-23 T G G Kme3 A P R K Q L A T K],peptide microarray binding signal,"[1]; peptide modifications: H3K14me3, binder concentration: 50 nM",0.00567 ± 0.0004
same,peptide microarray binding signal,"[1]; peptide modifications: H3K14me3, binder concentration: 500 nM",0.017 ± 0.0053
same,peptide microarray binding signal,"[2]; peptide modifications: H3K14me3, binder concentration: 10 nM",0.0115 ± 0.0029
same,peptide microarray binding signal,"[2]; peptide modifications: H3K14me3, binder concentration: 100 nM",0.0106 ± 0.0035
same,peptide microarray binding signal,[3]; [9],0.0134 ± 0.0088
same,peptide microarray binding signal,[3]; [10],0.0221 ± 0.0092
same,peptide microarray binding signal,[4]; [9],0.062 ± 0.022
same,peptide microarray binding signal,[4]; [10],0.0336 ± 0.0081
TGGKAPRKQLATK [H3 11-23 T G G Kme3 A P R Kac Q L A T K],peptide microarray binding signal,"[1]; peptide modifications: H3K14me3 H3K18ac, binder concentration: 50 nM",0.00646 ± 0.00042
same,peptide microarray binding signal,"[1]; peptide modifications: H3K14me3 H3K18ac, binder concentration: 500 nM",0.0102 ± 0.00058
same,peptide microarray binding signal,"[2]; peptide modifications: H3K14me3 H3K18ac, binder concentration: 10 nM",0.0146 ± 0.00098
same,peptide microarray binding signal,"[2]; peptide modifications: H3K14me3 H3K18ac, binder concentration: 100 nM",0.032 ± 0.004
same,peptide microarray binding signal,[3]; [11],0.06 ± 0.018
same,peptide microarray binding signal,[3]; [12],0.0259 ± 0.0059
same,peptide microarray binding signal,[4]; [11],0.0686 ± 0.018
same,peptide microarray binding signal,[4]; [12],0.0246 ± 0.0023
TGGKAPRKQLATK [H3 11-23 T G G Kme3 A P Rme2a K Q L A T K],peptide microarray binding signal,"[1]; peptide modifications: H3K14me3 H3R17me2a, binder concentration: 50 nM",0.0192 ± 0.0025
same,peptide microarray binding signal,"[1]; peptide modifications: H3K14me3 H3R17me2a, binder concentration: 500 nM",0.027 ± 0.0031
same,peptide microarray binding signal,"[2]; peptide modifications: H3K14me3 H3R17me2a, binder concentration: 10 nM",0.0158 ± 0.0011
same,peptide microarray binding signal,"[2]; peptide modifications: H3K14me3 H3R17me2a, binder concentration: 100 nM",0.0298 ± 0.0018
same,peptide microarray binding signal,[3]; [13],0.0582 ± 0.0093
same,peptide microarray binding signal,[3]; [14],0.0419 ± 0.0073
same,peptide microarray binding signal,[4]; [13],0.133 ± 0.0046
same,peptide microarray binding signal,[4]; [14],0.0547 ± 0.0033
TGGKAPRKQLATK [H3 11-23 T G G Kme2 A P Rme K Q L A T K],peptide microarray binding signal,"[1]; peptide modifications: H3K14me2 H3R17me1, binder concentration: 50 nM",0.00417 ± 0.00015
same,peptide microarray binding signal,"[1]; peptide modifications: H3K14me2 H3R17me1, binder concentration: 500 nM",0.0101 ± 0.00014
same,peptide microarray binding signal,"[2]; peptide modifications: H3K14me2 H3R17me1, binder concentration: 10 nM",0.00483 ± 0.00017
same,peptide microarray binding signal,"[2]; peptide modifications: H3K14me2 H3R17me1, binder concentration: 100 nM",0.00843 ± 0.0018
same,peptide microarray binding signal,[3]; [15],0.00376 ± 0.0005
same,peptide microarray binding signal,[3]; [16],0.00211 ± 8.9e-05
same,peptide microarray binding signal,[4]; [15],0.00378 ± 0.00014
same,peptide microarray binding signal,[4]; [16],0.00288 ± 8.6e-05
TGGKAPRKQLATK [H3 11-23 T G G Kme3 A P Rme K Q L A T K],peptide microarray binding signal,"[1]; peptide modifications: H3K14me3 H3R17me1, binder concentration: 50 nM",0.0176 ± 0.0022
same,peptide microarray binding signal,"[1]; peptide modifications: H3K14me3 H3R17me1, binder concentration: 500 nM",0.0147 ± 0.00081
same,peptide microarray binding signal,"[2]; peptide modifications: H3K14me3 H3R17me1, binder concentration: 10 nM",0.00609 ± 0.00015
same,peptide microarray binding signal,"[2]; peptide modifications: H3K14me3 H3R17me1, binder concentration: 100 nM",0.00772 ± 0.00033
same,peptide microarray binding signal,[3]; [17],0.00823 ± 0.00055
same,peptide microarray binding signal,[3]; [18],0.00502 ± 0.00025
same,peptide microarray binding signal,[4]; [17],0.0269 ± 0.0047
same,peptide microarray binding signal,[4]; [18],0.0115 ± 0.00069
TGGKAPRKQLATK [H3 11-23 T G G Kme2 A P Rme2a K Q L A T K],peptide microarray binding signal,"[1]; peptide modifications: H3K14me2 H3R17me2a, binder concentration: 50 nM",0.00561 ± 0.00083
same,peptide microarray binding signal,"[1]; peptide modifications: H3K14me2 H3R17me2a, binder concentration: 500 nM",0.00867 ± 0.00039
same,peptide microarray binding signal,"[2]; peptide modifications: H3K14me2 H3R17me2a, binder concentration: 10 nM",0.00686 ± 0.00028
same,peptide microarray binding signal,"[2]; peptide modifications: H3K14me2 H3R17me2a, binder concentration: 100 nM",0.00893 ± 0.00059
same,peptide microarray binding signal,[3]; [19],0.00351 ± 0.00056
same,peptide microarray binding signal,[3]; [20],0.00434 ± 0.00045
same,peptide microarray binding signal,[4]; [19],0.00379 ± 0.00076
same,peptide microarray binding signal,[4]; [20],0.00306 ± 0.00024
TGGKAPRKQLATK [H3 11-23 T G G K A P Rcit Kac Q L A T K],peptide microarray binding signal,"[1]; peptide modifications: H3R17cit H3K18ac, binder concentration: 50 nM",0.00473 ± 9.3e-05
same,peptide microarray binding signal,"[1]; peptide modifications: H3R17cit H3K18ac, binder concentration: 500 nM",0.0124 ± 0.00036
same,peptide microarray binding signal,"[2]; peptide modifications: H3R17cit H3K18ac, binder concentration: 10 nM",0.00364
same,peptide microarray binding signal,"[2]; peptide modifications: H3R17cit H3K18ac, binder concentration: 100 nM",0.0114 ± 0.0017
same,peptide microarray binding signal,[3]; [21],0.003 ± 0.00042
same,peptide microarray binding signal,[3]; [22],0.0028 ± 0.00011
same,peptide microarray binding signal,[4]; [21],0.000634 ± 2.6e-05
same,peptide microarray binding signal,[4]; [22],0.000865 ± 2.4e-05
TGGKAPRKQLATK [H3 11-23 T G G Kme2 A P R Kme3 Q L A T K],peptide microarray binding signal,"[1]; peptide modifications: H3K14me2 H3K18me3, binder concentration: 50 nM",0.00646 ± 0.00024
same,peptide microarray binding signal,"[1]; peptide modifications: H3K14me2 H3K18me3, binder concentration: 500 nM",0.009572 ± 8e-05
same,peptide microarray binding signal,"[2]; peptide modifications: H3K14me2 H3K18me3, binder concentration: 10 nM",0.00859 ± 0.00099
same,peptide microarray binding signal,"[2]; peptide modifications: H3K14me2 H3K18me3, binder concentration: 100 nM",0.0188 ± 0.0022
same,peptide microarray binding signal,[3]; [23],0.54 ± 0.11
same,peptide microarray binding signal,[3]; [24],0.4 ± 0.12
same,peptide microarray binding signal,[4]; [23],0.0567 ± 0.005
same,peptide microarray binding signal,[4]; [24],0.0291 ± 0.002
